Molecules are shown by their SMILES. Out of some 67,000 compounds screened, about 300 (0.45%) showed an effect of 50% or more. This excerpt belongs to a sample that is enriched for strong results.

In the experiment the target is Polyketide synthase Pks13 (Mycobacterium tuberculosis (strain ATCC 25618 / H37Rv)) (UniProt I6X8D2). The experiment in a line: Mycobacterium tuberculosis Polyketide synthase 13 Thioesterase (PKS13). Type of experiment: functional. More on the design: scale not given: in the data most compounds retested in dose-response had high values. Particulars: 30 µM.
Polyketide synthase Pks13 (Mycobacterium tuberculosis (strain ATCC 25618 / H37Rv)), sequence (I6X8D2 whole entry): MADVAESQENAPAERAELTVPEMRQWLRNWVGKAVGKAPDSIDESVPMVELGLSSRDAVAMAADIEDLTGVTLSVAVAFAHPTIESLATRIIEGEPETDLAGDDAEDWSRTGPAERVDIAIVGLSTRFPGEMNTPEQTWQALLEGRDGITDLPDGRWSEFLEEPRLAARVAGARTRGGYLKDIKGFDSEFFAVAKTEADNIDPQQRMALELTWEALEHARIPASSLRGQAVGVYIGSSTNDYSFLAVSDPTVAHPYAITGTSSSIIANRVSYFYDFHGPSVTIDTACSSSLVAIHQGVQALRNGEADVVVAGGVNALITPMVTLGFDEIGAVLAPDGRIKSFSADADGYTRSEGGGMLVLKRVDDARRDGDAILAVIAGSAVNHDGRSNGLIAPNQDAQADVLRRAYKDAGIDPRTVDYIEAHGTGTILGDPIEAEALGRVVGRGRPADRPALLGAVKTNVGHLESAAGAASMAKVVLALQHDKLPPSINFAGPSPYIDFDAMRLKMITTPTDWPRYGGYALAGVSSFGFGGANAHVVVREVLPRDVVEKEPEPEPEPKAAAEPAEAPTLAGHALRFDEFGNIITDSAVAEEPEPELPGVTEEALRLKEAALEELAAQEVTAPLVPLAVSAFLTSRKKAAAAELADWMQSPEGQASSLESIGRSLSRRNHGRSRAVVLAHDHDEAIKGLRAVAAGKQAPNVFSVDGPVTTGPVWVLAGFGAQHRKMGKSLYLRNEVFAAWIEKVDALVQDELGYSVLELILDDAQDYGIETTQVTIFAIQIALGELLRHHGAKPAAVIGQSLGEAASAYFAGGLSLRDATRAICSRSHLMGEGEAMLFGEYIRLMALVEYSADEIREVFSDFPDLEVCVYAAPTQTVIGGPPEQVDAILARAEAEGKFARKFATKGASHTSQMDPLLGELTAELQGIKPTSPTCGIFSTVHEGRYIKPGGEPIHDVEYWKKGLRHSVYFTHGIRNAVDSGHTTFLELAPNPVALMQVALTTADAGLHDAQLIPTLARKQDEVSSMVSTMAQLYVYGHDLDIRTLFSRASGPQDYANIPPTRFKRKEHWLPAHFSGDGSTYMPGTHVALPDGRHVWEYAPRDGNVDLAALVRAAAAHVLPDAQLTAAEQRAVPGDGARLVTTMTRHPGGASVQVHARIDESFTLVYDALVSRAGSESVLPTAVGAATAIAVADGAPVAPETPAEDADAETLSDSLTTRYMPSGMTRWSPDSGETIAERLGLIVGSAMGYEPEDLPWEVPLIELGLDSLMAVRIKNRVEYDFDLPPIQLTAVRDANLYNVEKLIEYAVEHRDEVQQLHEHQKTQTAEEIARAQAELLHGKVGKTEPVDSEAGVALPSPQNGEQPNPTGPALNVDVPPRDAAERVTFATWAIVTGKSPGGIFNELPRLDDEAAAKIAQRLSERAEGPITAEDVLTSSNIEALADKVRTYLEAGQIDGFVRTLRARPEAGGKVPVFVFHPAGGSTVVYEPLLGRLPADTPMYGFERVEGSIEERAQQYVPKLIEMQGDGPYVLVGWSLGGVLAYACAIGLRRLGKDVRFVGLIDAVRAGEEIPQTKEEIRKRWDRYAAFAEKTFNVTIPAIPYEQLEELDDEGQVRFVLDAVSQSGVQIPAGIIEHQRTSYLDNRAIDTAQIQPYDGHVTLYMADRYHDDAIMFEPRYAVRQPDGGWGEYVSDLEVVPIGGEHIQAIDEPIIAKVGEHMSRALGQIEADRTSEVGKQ
For the compound `O=C(NC1CC1)[C@@H]1CCO[C@@H]2CCN(C3CCOCC3)C[C@@H]21`, the Percent Effect is -12.6%.

As for `Cc1cc(C)n(-c2cncc(NCCC(=O)NC(C)C)n2)n1`, the Percent Effect turned out to be 62.4%.

As to `CC(C)(C)c1ncc(CNc2ccccc2SCCC(N)=O)s1`, the Percent Effect was 4.25%.

On to `COCCc1noc(-c2cn(CCc3ccccc3)nn2)n1`, for which the Percent Effect was found to be 62.2%.

Take `CC(=O)NCCNC(=O)c1sc(-c2ccc(Cl)s2)nc1C`: the Percent Effect is 33.9%.

`Cc1nc(N2CCCC2)ncc1C(=O)Nc1ccc(Br)cc1`: the Percent Effect is -0.502%.

For `CNC(=O)CN1CCO[C@H]2CN(C(=O)C3CC3)C[C@H]21`, the Percent Effect was -29%.

For the compound `CC(C)N1Cc2cccc(NCC(=O)N(C)C)c2C1`, the Percent Effect was -31.9%.

`CCc1noc(CNc2ccc(CC(=O)N3CCSCC3)cc2)n1`: the Percent Effect was -12.3%.

As to `Cc1noc(C)c1CN1CC[C@H]2C[C@@H](c3ccncn3)O[C@@H]2C1`, the Percent Effect worked out at -34.7%.

Take `c1ccc(NC[C@@H]2CCC[C@@H]3CN(Cc4cccnc4)C[C@@H]32)nc1`: the Percent Effect is -17.4%.

For `COc1cc(N2C[C@@H]3COC[C@]3(COCc3ccncc3)C2)ncn1`, the Percent Effect came to -5.91%.

For `Cc1cccc(COc2ccc(NC(=O)C(C)NC(N)=O)c(C)c2)c1` (configuration not stated), the Percent Effect was determined as 53%.

Consider `O=C(c1ccco1)N1C[C@H]2CN(Cc3cccc(F)c3)C(=O)[C@H]2C1`, for which the Percent Effect was found to be -4.13%.

On to `COc1cc(/C=C/c2ncc(C(=O)O)s2)cc(OC)c1`, for which the Percent Effect came to 19.6%.

As for `COCc1ccc(CNc2cncc(-n3cccn3)n2)cc1`, the Percent Effect was 52.2%.

On to `O=C(c1cnccn1)N1CCN2C[C@H](Oc3cccc(F)c3)C[C@H]2C1`, for which the Percent Effect is -42.7%.

`CCc1ncc2c(n1)CN(CC1CCCCO1)CC2` (configuration not stated): the Percent Effect stood at 78.1%.

In the case of `CCc1n[nH]c(C2CN(C(=O)c3ncoc3CC)CCO2)n1` (configuration not stated), the Percent Effect turned out to be -48.2%.

For the compound `COCCN1C[C@H]2[C@@H](C1)N(C(=O)COc1ccccc1)CC[C@H]2OC`, the Percent Effect is -22.6%.

For `O=C([C@H]1COC[C@H]2CN(C3CCCC3)C[C@H]21)N1CCCCO1`, the Percent Effect is -0.965%.

On to `CC(C)OCc1ccc(CNc2cncc(-n3cccn3)n2)cc1`, for which the Percent Effect was 16.5%.

Turning to `COCC(=O)Nc1cnc(N2CCOCC2)nc1`, the Percent Effect is -16%.

As to `COc1ccc2c(c1)c(-c1nc(C)ncc1CN)cn2C`, the Percent Effect was determined as -1.61%.

For `CNCc1cn(C[C@H]2C[C@@H]3CCN2C[C@@H]3C(=O)NC2CCCCC2)nn1`, the Percent Effect was -24.7%.

Regarding `COc1ccc(CC(C)Nc2cccc(SC)c2)cc1` (configuration not stated), the Percent Effect turned out to be 57.2%.

Consider `Cc1noc([C@]23COC[C@H]2CN(C(=O)COC2CCCC2)C3)n1`, for which the Percent Effect was -5.31%.

Turning to `COC[C@@H]1CC[C@H]2[C@H](CCN2S(=O)(=O)Cc2ccccc2)O1`, the Percent Effect turned out to be -27.3%.

On to `CC(=O)N1C[C@@H](F)[C@@H](OCc2nc3ccc(C#N)cc3[nH]2)C1`, for which the Percent Effect turned out to be -28.7%.

Consider `Cn1cnc(-c2nc(C(=O)NCCN3CCCC3)c3ccccn23)c1`, for which the Percent Effect is 18.6%.

Turning to `COc1ccc(CN2CC[C@@H]3CN(S(C)(=O)=O)CCO[C@@H]3C2)cc1`, the Percent Effect came out at -17.7%.

For `COc1ccccc1N1CCC(CNCc2cccc(C#N)c2)C1` (configuration not stated), the Percent Effect was 14.1%.

Values taken from ChEMBL document CHEMBL3988442, “University of Dundee, Small-Polar-MMV Screening Library” (2021).
